From PubChem BioAssay AID1508600 (Functional Genomics Laboratory (NCATS/FGL), 2020)
The whole screen tested about 53,000 sequences, of which about 3,700 (7%) were called active. The full list was thinned out, with actives kept by preference. Unmarked numbers belong to inactive results.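 Rule for the calls: active = gene knockdowns whose robust z-score for IL-1 alpha signal is at least 2 or at most -2, so actives lie on both sides; inactive = the rest.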

Test: Components of the Cytosolic LPS Sensing Pathway: Gene Identification via Genome-wide siRNA Screen;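 note: robust z of the log signal after scaling to non-targeting control siRNA wells of the plate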
Conditions: RAW264.7 macrophages, IL-1a HTRF, actives lie on both sides, screened at 100 nM (by protocol), cells primed 5 h with Pam3CSK4 first
Method in brief: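 RAW264.7; siRNA 100 nM final, RNAiMAX, 48h 37 degrees C; Pam3CSK4 5 h; LipidA + TransIT-TKO 24 h; IL-1a HTRF; CellTiter-Glo viability; robust z vs negative-control median.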

Row | Sequence | z-score
1 | GCUGUAUGGCUAAGCAGUGTT against Olfr113 | -0.42
2 | CCUUCUAAAUACUGAUUUGTT against Ugt2b38 | 0.699
3 | GGGUUUUUUUAGAGAGAUUTT against Susd3 | -2.11 (active)
4 | CCCAUCAAUAUCAUAUCCATT against Car7 | -2.34 (active)
5 | GCAGGAUUGAAACAUGUAUTT against Tcl1b3 | -0.298
6 | CCUGCAUGCCUAUGUGCGUTT against Ace | 2.89 (active)
7 | GGACCUGGUUCAGGUAUCATT against Col6a3 | -2.17 (active)
8 | GGGAAAAUGGCUUAACCGUTT against Siglecg | 0.703
9 | GCAUGUUUACCUCAAAGUGTT against Cd209e | 0.843
10 | GGACUUUACAGACACUUUUTT against Kdm1b | -1.57
11 | GGAUAUCACAUAGCAUCGGTT against 1700025G04Rik | -0.742
12 | CCCUCUUUAUCGUCUGUGATT against Gpha2 | -2.89 (active)
13 | GGUUAAAGUGUAUUUACAGTT against Fkbp14 | 0.124
14 | GCUAUGUGGGUUGUGCUAUTT against Olfr1361 | 0.734
15 | CCCUCGGUGCCUAAUAAAUTT against Hsd17b10 | -0.0731
16 | GGUGGAGAGUGAACAACAATT against Tpr | -1.25
17 | GGCUAUGCUGCCUACUACUTT against Bmp7 | -2.63 (active)
18 | GGUUGGUAGACUGUGCUUGTT against Hgsnat | -2.56 (active)
19 | CCGGUUUCAAAUUGCCACUTT against Psmb4 | -2.73 (active)
20 | CCCAGGUGAGGAUUGAUAATT against Rit2 | 0.667
21 | GGACCUUAAGAGAUAUCAATT against Acsm4 | 2.9 (active)
22 | GGAGACAUAUGAGACUCUGTT against Fcer1g | 0.156

Row | Sequence | z-score
23 | GGGCAGAAAACAACUGGAATT against Pappa | -1.1
24 | GCUUUGCAAUUCACAGGGATT against Scgb1b27 | -1.76
25 | GGUACAAAGACUGACGAGUTT against Gnptg | 0.00278
26 | CGAGAAUAUGUGAGAGCUUTT against Dcaf13 | -0.793
27 | GCAGAGUGUGGUUAGUGGGTT against Cobl | -0.218
28 | GCUGACUCCAUCCUAACAGTT against Cideb | -2.6 (active)
29 | GCAUAUGCUUUUACAACACTT against Zfp280c | 0.252
30 | GCUGUGGUAAACUGAAACUTT against Glis2 | -1.89
31 | GGAGAGCAGAUGUGAUUCUTT against Mrm2 | -0.561
32 | GGAAAUCGAGCAAAAGACATT against Cep104 | 1.5
33 | GGCCAUCCAGAAUUACAUGTT against Vash2 | 1.08
34 | GGACCAAGUGGAGAAAGAATT against Nkx6-1 | -0.622
35 | GGUUCUAUGCUGAAGGUCATT against Lhfpl2 | 0.358
36 | GGCUGCACAAAGAUGUUCATT against Yy1 | 2.46 (active)
37 | GGCAGAAGCCUAAAACGGUTT against Nudt2 | 0.00394
38 | GCCGAUUCUCAUAUUUGACTT against Exo1 | -0.742
39 | GGGACACGAUGAGGAGUCATT against Cfap410 | -2.21 (active)
40 | GGACAAGAAGAAAGAAAAGTT against Tmbim6 | -1.07
41 | GCCAUUUGAAGUGUUUAAATT against Kctd12 | -0.103
42 | GCAUAACUCCCAUCCAUAGTT against Glra2 | -0.622
43 | GCAGGAUUUUCACCAACAGTT against Gh | -0.215
44 | GGAUUAAGAAAGAAACAGGTT against Zfp438 | -0.387

Row | Sequence | z-score
45 | GCUCGCCUGCAUUUCAUCATT against Pank4 | 3.3 (active)
46 | GGUGAUCCUAAGAAAGUCCTT against Ireb2 | 1.07
47 | GGCCUAGGGAAAGCUAUGGTT against Nat8f3 | -2.57 (active)
48 | GGAUACAAUCCUUUUGGAUTT against Dnajb1 | 0.205
49 | GGUGUGGUCAUUCCAAAUGTT against Ms4a8a | 0.042
50 | GGCAGCAGGAUGCAGAAAUTT against Ngef | -2.43 (active)
51 | GCACAUAGCAUCCACUCCATT against Gm4793 | -2.56 (active)
52 | GGUACGUGAGAGAAUUCUGTT against Trem2 | 3.14 (active)
53 | GGGAGGAGAGUGAUUGAGATT against A730013G03Rik | 0.682
54 | GGAGCCUGUCUUUUAUUGATT against Olfr938 | 0.0765
55 | GCCAAGAGCACAUCUGCUATT against Suco | -1.65
56 | GGCUUGCAUCAAUAAAGAATT against Adam33 | 0.0554
57 | CCUUUAUGAAUGAACAGGGTT against Cnot7 | -0.266
58 | GCAUCACUGCCACAGUGCATT against Olfr159 | -0.133
59 | CCUUGGGAAUUACCCAGAGTT against Cage1 | -0.565
60 | GGAAGUAGCCCAGAAGUGUTT against Rad51d | -0.337
61 | CCUUAGGACAAGUAUUCUGTT against Cbx6 | 0.47
62 | CGCAUAAUGGAUGAGAGGATT against Mef2a | 0.871
63 | GCCAUUAAUGUACCAGGUUTT against Olfr894 | -0.202
64 | GCUUGAUCGAAGAAAGACATT against Tdrd3 | 0.709
65 | GCUGCUUAAGUACAUCAGATT against Grm4 | -0.401
66 | GGUAGACAAGAUCAUCGGATT against Dsc3 | 0.711

Row | Sequence | z-score
67 | GGAAGAUGAACAUCAAACATT against Dglucy | 0.855
68 | GGUGAAGCUCACCAACAAUTT against Tbx20 | 0.301
69 | GGAGGGUCGGCUUAUAAUUTT against Adam6b | 2.16 (active)
70 | GGCACUCAAUGUCUUCUAUTT against Nbeal1 | 0.516
71 | CGUGGACUUAAUAUUUCAGTT against Btbd7 | 0.685
72 | GCCGAGAGGGAUGUGUAUATT against Psmb1 | -2.54 (active)
73 | CCCGGGUUGGGUGUACAUUTT against Sds | 3.62 (active)
74 | GGAGACUUCAGCACCUUUGTT against C4a | 0.455
75 | GGGCAAUCUGAGCAAUUGUTT against Wnt7b | -0.213
76 | GGCCUUUACAUGUCCCAGCTT against BC002059 | 0.456
77 | GCUCUGGUUGCCAGUUAUGTT against Ddx49 | 0.903
78 | GCCGCUACCUAUGAUGUCCTT against Kcne4 | 0.385
79 | GGGAUGCUGUAGAUGGAAUTT against Olfr978 | 0.0466
80 | GGAGUCUGCUCUCAUUCUUTT against Slc30a1 | -0.214
81 | GGAUCUAAGGAAGUUUCUGTT against Gfpt2 | 0.594
82 | GGAUGAUUCUGGGUUACAGTT against Pwwp3a | -2.26 (active)
83 | CCCAUCCAAUGCUUAUGUGTT against Scg5 | -0.421
84 | GGUUAAAGGUCAGAUUUAGTT against Dapk2 | 2.54 (active)
85 | GGAGAAUCUGGUCUGGGUATT against Septin4 | 1.04
86 | GUUUCUCCAUGGAGUCAUUTT against Psmb5 | -0.742
87 | CCCACAGUAAAUUCAACGGTT against Gm5069 | 0.00754
88 | GGAGAAAGACAUCAGAAAGTT against Rdh16f2 | 0.942

Row | Sequence | z-score
89 | GGAGUUGCAUCACUUGCUCTT against BC016579 | 0.441
90 | GGUCCAAAGAAAGACCCAUTT against Cypt4 | -0.131
91 | CCAGUUUUCGACACAAUUCTT against Cma1 | 0.645
92 | GCAUGAUUACCCAUUUCAATT against Tax1bp1 | 0.334
93 | CGAAUCCUUAGUUGAAGAATT against Fastkd1 | 1.18
94 | CGUAUCUUAUAUCAGGAAATT against Trem1 | 0.513
95 | GCUUUAAACUGAGUGAUAATT against Zfp451 | -0.564
96 | GGCAAGAUCCACAAUGAUGTT against Lgals2 | -0.996
97 | CCAUGAAUAGCAUCUUUGCTT against Adamtsl2 | -0.25
98 | GGGAAAUCCGAUAUUCCCUTT against Lats2 | 1.1
99 | CCCUCUACUACUGCAUCGUTT against Xkr7 | 1.74
100 | CCCAUAACAUUGGUGAUUATT against Vmn1r235 | -0.205
101 | GCUUAUUGAACUAUUGUUGTT against Trpc4 | 3.72 (active)
102 | GGACCCAAAUCUUUUUAGATT against Wac | -1.03
103 | GCAGAUUGUGCAGCUAGCATT against Pax4 | 0.452
104 | CCUUCUCCUCGUGCAAGUATT against Cort | 2.05 (active)
105 | CGCACACAGUCGUAUGUACTT against Ryr1 | -1.21
106 | GGAGACUCUCACCUAUCAUTT against Doc2g | -0.458
107 | CCCAGGAACUAUGAGUUGUTT against Rnf31 | -1.87
